According to PubChem BioAssay (NCI):
Compounds without any hit were thinned out: in the full panel of roughly 79,000, 15% have a hit. The source made the active and inactive calls. Cut-off read from the data, not from the text of the source: active = growth inhibition above about 70%; inactive = the rest.

How the values were obtained:
[1] = NCI Yeast Anticancer Drug Screen. Data for the rad50 strain (AID 155);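 note: 0% = growth of vehicle-only cultures of the same strain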; details: S. cerevisiae rad50 strain growth inhibition, stronger effect = higher value
Outline: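 DNA repair mutant yeast, compound exposure, growth read-out; inhibition is taken relative to vehicle.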

[2] = NCI Yeast Anticancer Drug Screen. Data for the mec2-1 strain (AID 157); details: S. cerevisiae mec2-1 strain, stronger effect = higher value
Outline: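 Using mec2-1 yeast: add compound, measure growth, express inhibition versus vehicle-treated cultures.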

[3] = NCI Yeast Anticancer Drug Screen. Data for the sgs1 mgt1 strain (AID 161);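 note: 0% = growth of cultures given vehicle only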; details: S. cerevisiae sgs1 mgt1 strain, stronger effect = higher value
Outline: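 Percent growth inhibition was derived by comparing compound-exposed mutant yeast with vehicle-exposed cultures. The strain carries alterations in DNA damage repair.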

[4] = NCI Yeast Anticancer Drug Screen. Data for the cln2 rad14 strain (AID 165);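 note: 0% = growth equal to vehicle treated cultures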; details: S. cerevisiae cln2 rad14 strain, stronger effect = higher value
Outline: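 Yeast strain cln2 rad14, bearing defects in cell cycle control and DNA repair, serves as the test system; values reflect growth inhibition compared with vehicle.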

[5] = NCI Yeast Anticancer Drug Screen. Data for the bub3 strain (AID 167); details: S. cerevisiae bub3 mutant strain, stronger effect = higher value
Outline: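 In this screen, a yeast mutant lacking normal mitotic checkpoint function is challenged with compound. Relative growth versus vehicle gives the inhibition value.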

[6] = NCI Yeast Anticancer Drug Screen. Data for the mlh1 rad18 strain (AID 175); details: S. cerevisiae mlh1 rad18 strain growth inhibition, stronger effect = higher value
Outline: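 Steps: expose repair-defective yeast to compound; measure growth; express inhibition against vehicle-treated controls.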

[7] = at 5.0 µM (retest, dose inferred, filed as 0.5)
[8] = at 50.0 µM (retest, dose inferred, filed as 5.0)

Measured: growth inhibition

Nc1nc2nn(-c3ccc(C(=O)O)cc3)nc2c(=O)[nH]1
inactive: [1]; [7] 2% | [1]; [8] 9% | [1]; at 50.0 µM 16.6% | [2]; [7] 3% | [2]; [8] 1% | [2]; at 50.0 µM 30.8% | [3]; [7] -4% | [3]; [8] 3% | [3]; at 50.0 µM 9.3% | [4]; [7] 4% | [4]; [8] 1% | [4]; at 50.0 µM -7.05% | [5]; [7] -2% | [5]; [8] -3% | [5]; at 50.0 µM 39.8% | [6]; [7] 3% | [6]; [8] 9% | [6]; at 50.0 µM 67.9%

CCOC(=O)/C=C(\C)OCC
inactive: [1]; [7] -5% | [1]; [8] 25% | [1]; at 50.0 µM 16.3% | [2]; [7] -3% | [2]; [8] 2% | [2]; at 50.0 µM 6.1% | [3]; [7] -4% | [3]; [8] 3% | [3]; at 50.0 µM 7.25% | [4]; [7] -1% | [4]; [8] 4% | [5]; [7] -5% | [5]; [8] -4% | [5]; at 50.0 µM 38.9% | [6]; [7] -5% | [6]; [8] 7% | [6]; at 50.0 µM 10.4%
active: [4]; at 50.0 µM 76%

CC(C)/C=N/N(CCOC(=O)Nc1ccccc1)C(=O)Nc1ccccc1
active: [4]; at 50.0 µM 82.2%
inactive: [1]; [7] 8% | [1]; [8] -6% | [1]; at 50.0 µM -3.85% | [2]; [7] -6% | [2]; [8] -12% | [2]; at 50.0 µM 14.3% | [3]; [7] -1% | [3]; [8] -6% | [3]; at 50.0 µM -12.7% | [4]; [7] -5% | [4]; [8] -1% | [5]; [7] -7% | [5]; [8] -9% | [5]; at 50.0 µM 16.1% | [6]; [7] -3% | [6]; [8] -5% | [6]; at 50.0 µM 6.9%

CCCCCC/C=C\CCCCCCCCCC1=C(CN2CCN(C)CC2)C(=O)C=C(OC)C1=O
inactive: [1]; [7] 24% | [2]; [7] 24% | [6]; [7] 54%
active: [1]; [8] 97% | [1]; at 50.0 µM 89.2% | [2]; [8] 98% | [2]; at 50.0 µM 91.8% | [3]; [7] 99% | [3]; [8] 98% | [3]; at 50.0 µM 90.3% | [4]; [7] 97% | [4]; [8] 98% | [4]; at 50.0 µM 89.2% | [5]; [7] 99% | [5]; [8] 98% | [5]; at 50.0 µM 91% | [6]; [8] 97% | [6]; at 50.0 µM 88.8%

Cc1ccc(SSCCCCCS(=O)O)cc1
active: [5]; [8] 88% | [5]; at 50.0 µM 84.4% | [6]; at 50.0 µM 77.5%
inactive: [1]; [7] 1% | [1]; [8] 24% | [1]; at 50.0 µM 49.5% | [2]; [7] 4% | [2]; [8] 60% | [2]; at 50.0 µM 23.1% | [3]; [7] 3% | [3]; [8] 54% | [3]; at 50.0 µM 42.9% | [4]; [7] -5% | [4]; [8] 34% | [4]; at 50.0 µM 58% | [5]; [7] 10% | [6]; [7] 6% | [6]; [8] 49%

CC(C)C(C)OC(=O)Nc1cccc(O)c1 (stereo not given)
inactive: [1]; [7] -142% | [1]; [8] -141% | [1]; at 50.0 µM 35.3% | [2]; [7] -48% | [2]; [8] -53% | [2]; at 50.0 µM 3.15% | [3]; [7] -66% | [3]; [8] -48% | [3]; at 50.0 µM 18.1% | [4]; [7] -50% | [4]; [8] -54% | [4]; at 50.0 µM 46.5% | [5]; [7] -67% | [5]; [8] -74% | [5]; at 50.0 µM 2.3% | [6]; [7] -144% | [6]; [8] -102% | [6]; at 50.0 µM 18.4%

O=S(=O)(Nc1ccc2ccccc2c1)c1ccccc1
active: [1]; [8] 98% | [1]; at 50.0 µM 97.7% | [2]; [8] 99% | [2]; at 50.0 µM 98% | [3]; [8] 99% | [3]; at 50.0 µM 97.8% | [4]; [8] 93% | [4]; at 50.0 µM 92.2% | [5]; [8] 99% | [5]; at 50.0 µM 97.2% | [6]; [8] 98% | [6]; at 50.0 µM 98%
inactive: [1]; [7] -10% | [2]; [7] -21% | [3]; [7] 2% | [4]; [7] 7% | [5]; [7] -9% | [6]; [7] -18%

c1ccc(C[n+]2cccc(-c3cc4ccccc4[nH]3)c2)cc1
inactive: [1]; [7] 12% | [1]; [8] 14% | [1]; at 50.0 µM -21.7% | [2]; [7] 0% | [2]; [8] -42% | [2]; at 50.0 µM -24.6% | [3]; [7] -9% | [3]; [8] 17% | [3]; at 50.0 µM -45.2% | [4]; [7] -46% | [4]; [8] -23% | [5]; [7] -17% | [5]; [8] -9% | [5]; at 50.0 µM -43.5% | [6]; [7] -1% | [6]; [8] 13% | [6]; at 50.0 µM -3.55%
active: [4]; at 50.0 µM 77.3%

C#CC(C)(C)Nc1c2ccccc2nc2ccccc12
active: [1]; [8] 98% | [1]; at 50.0 µM 98.2% | [2]; [8] 97% | [2]; at 50.0 µM 94.6% | [3]; [8] 98% | [3]; at 50.0 µM 98.8% | [4]; [8] 94% | [4]; at 50.0 µM 93.7% | [5]; [8] 98% | [5]; at 50.0 µM 97.5% | [6]; [8] 98% | [6]; at 50.0 µM 98.7%
inactive: [1]; [7] 7% | [2]; [7] 2% | [3]; [7] -1% | [4]; [7] 0% | [5]; [7] -2% | [6]; [7] 11%

COc1ccc(-c2c(C#N)c(-c3ccc(C)cc3)n(NS(=O)(=O)c3ccc(C)cc3)c(=O)c2C#N)cc1
inactive: [1]; [7] -2% | [1]; [8] 55% | [2]; [7] -2% | [2]; at 50.0 µM 68.7% | [3]; [7] -3% | [3]; [8] 44% | [4]; [7] -5% | [4]; [8] 68% | [4]; at 50.0 µM 64.1% | [5]; [7] 4% | [5]; [8] 65% | [6]; [7] -2% | [6]; [8] 62%
active: [1]; at 50.0 µM 71.3% | [2]; [8] 70% | [3]; at 50.0 µM 84.7% | [5]; at 50.0 µM 79.4% | [6]; at 50.0 µM 83.6%
